From PubChem BioAssay
The entries come from a sample that favours hits as a whole.
MBNL1 CUG block: qHTS Assay for Inhibitors of MBNL1-poly(CUG) RNA binding. Muscleblind-like protein 1 (Homo sapiens), Q9NR56. TR-FRET MBNL1-His/biotin-(CUG)12 binding, 665/545 ratio. Potency, µM (highest dose often 57.5 µM), for the others: at the highest dose activity change, negative = inhibition, most hits filed as inhibitors. hit rate 0.036% among 280,000. AID 2675, 2010; active = well fitted inhibition curve with a large enough effect in the signal ratio, with a control signal flat, not every such curve was filed as active; inconclusive = small, poorly fitted or top-dose-only effect, or effect the other way, or a change in a side signal; inactive = no such curve, though single readings can be large or run the other way; the % refers to the signal ratio; also: % is scaled to controls: 0 for no effect and ±100 for the full control effect
Target sequence (Q9NR56 whole entry, looked up): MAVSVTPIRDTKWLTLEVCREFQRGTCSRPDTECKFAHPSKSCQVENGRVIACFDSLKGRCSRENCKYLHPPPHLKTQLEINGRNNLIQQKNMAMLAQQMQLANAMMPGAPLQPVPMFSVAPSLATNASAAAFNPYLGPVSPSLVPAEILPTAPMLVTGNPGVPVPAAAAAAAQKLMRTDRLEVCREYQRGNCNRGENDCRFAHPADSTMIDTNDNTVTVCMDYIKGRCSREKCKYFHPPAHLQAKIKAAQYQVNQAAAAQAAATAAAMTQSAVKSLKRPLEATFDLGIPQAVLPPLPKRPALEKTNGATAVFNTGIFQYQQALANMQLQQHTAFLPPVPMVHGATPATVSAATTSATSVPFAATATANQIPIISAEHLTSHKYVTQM
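Inhibition of protein-RNA binding appears as loss of TR-FRET between terbium anti-His antibody on MBNL1-His and streptavidin-XL665 on biotin-(CUG)12. Activity is normalized to buffer-only and uninhibited-complex controls.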
Tb PFK inh-1: qHTS Assay to Find Inhibitors of T. brucei phosphofructokinase | ATP-dependent 6-phosphofructokinase (Trypanosoma brucei brucei), O15648 | T. brucei PFK, ADP-Glo luminescence | Potency, µM (highest dose often 57.5 µM), for inactives: at the top dose activity, negative = inhibition, most hits filed as inhibitors | hit rate 0.17% among 330,000 | AID 485367, 2010;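 also: 0% = uninhibited 1x PFK enzyme wells and -100% = no-enzyme wells; nearly all actives have a fitted effect of over 60% in size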
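Luminescent ADP detection (ADP-Glo, two-step: ATP depletion then ADP-to-ATP conversion for luciferase) reported PFK activity after 45 min room-temperature reaction of 1.25 nM enzyme with 0.5 mM F6P and 0.1 mM ATP at pH 8.0.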
RGS12 GoLoco inh: qHTS Assay for Inhibitors of RGS12 GoLoco Motif Activity (Red Fluorophore). Guanine nucleotide-binding protein G(i) subunit alpha-1 (Homo sapiens), P63096. Gai1:RGS12 GoLoco peptide FP, rhodamine, 10 min. Potency, µM (top dose mostly 61.6 µM), without a hit: at the highest dose activity, negative = inhibition, actives largely listed as inhibitors. hit rate 0.44% among 230,000. AID 880, 2007; active = well fitted inhibition curve with a large enough effect, not every such curve was filed as active; inactive = no such curve, though single readings can be large or run the other way; also: % is scaled to controls: 0 for no effect and ±100 for the full control effect; nearly all actives have a fitted effect of over 30% in size
Target sequence (P63096 whole entry, looked up): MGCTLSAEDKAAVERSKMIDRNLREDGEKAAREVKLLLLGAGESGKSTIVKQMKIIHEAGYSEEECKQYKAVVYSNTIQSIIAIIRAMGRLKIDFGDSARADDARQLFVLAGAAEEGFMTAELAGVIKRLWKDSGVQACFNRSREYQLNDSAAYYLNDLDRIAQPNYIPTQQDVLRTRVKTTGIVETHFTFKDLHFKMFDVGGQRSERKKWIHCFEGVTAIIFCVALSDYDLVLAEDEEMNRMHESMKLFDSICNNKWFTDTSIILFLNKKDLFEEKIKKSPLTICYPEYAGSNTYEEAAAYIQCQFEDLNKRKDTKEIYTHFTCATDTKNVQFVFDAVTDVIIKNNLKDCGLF
NPSR antagonist: qHTS Assay for Antagonists of the Neuropeptide S Receptor: cAMP Signal Transduction | Q6W5P4 | CHO-NPSR cells, cAMP TR-FRET, antagonist mode | Potency, µM (series often up to 38.3 µM), for the others: at the highest dose activity change, negative = inhibition, usual class: inhibitors | hit rate 1% among 220,000 | AID 1461, 2008; also: % is scaled to controls: 0 for no effect and ±100 for the full control effect; nearly all actives have a fitted effect of over 50% in size
IMPase Li inh: qHTS Assay for Identifying the Cell-Membrane Permeable IMPase Inhibitors: Potentiation with Lithium; hit rate 0.35% among 210,000; CHO-M1 cells, IP1 TR-FRET (IP-One), carbachol + lithium; Potency, µM (series often up to 59.4 µM), without a hit: at the highest dose activity, negative = IMPase inhibition, most hits filed as inhibitors;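 also: IP1 builds up when IMPase is blocked and the TR-FRET signal falls; plate controls were basal vehicle for no effect and high inhibitor control for full effect; nearly all actives have a fitted effect of over 50% in size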
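Readout is a homogeneous TR-FRET IP1 immunoassay (Ex 320, Em 665 and 620), where raised cytosolic IP1 lowers signal. Cells were CHO-M1 treated 30 min at 37C with test compounds plus a little lithium; AC50 values came from Hill-equation fitting.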
Tb PFK KinaseGlo: Tb PFK orthogonal confirmatory assay using ATP depletion (Kinase-Glo Plus) as an alternative measure of Tb PFK activity: Hit Validation; shares compounds with Tb PFK inh-1; Tb PFK enzyme, ATP depletion, Kinase-Glo Plus luminescence; Potency, µM (series often up to 57.5 µM), for inactives: at the highest dose inhibition; hit rate 47% among 1,100; calls by dose curve; also: nearly all actives have a fitted effect of over 60% in size
Tb PFK inh-2: Inhibitors of T. brucei phosphofructokinase: Hit Validation; shares compounds with Tb PFK inh-1; purified T. brucei PFK, ADP-Glo luminescence, 45 min; Potency, µM (doses to about 57.5 µM), inactives show top-dose activity change, negative = inhibition, most hits filed as inhibitors; hit rate 41% among 1,100;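 also: plate controls were full PFK enzyme control for no effect and no enzyme control for full effect; nearly all actives have a fitted effect of over 60% in size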
Numbers without * were called inactive; [ ] = dose if it differs, or a comment. Unless noted, calls follow the shape of the dose curve; as a rule, active = well fitted curve in the direction sought with a large enough effect; inconclusive = small, poorly fitted or top-dose-only effect, or another doubt; inactive = no such curve, though single readings can be large; an effect the other way counts as inactive or inconclusive. Potency is read from the fitted curve at half-maximal effect.

Results for O=C(CSc1ccc(Cl)cc1)NCc1ccco1 ?
MBNL1 CUG block: -4.8%; Tb PFK inh-1: inconclusive; RGS12 GoLoco inh: 3.5%; NPSR antagonist: -4.6%; IMPase Li inh: 2.0%; Tb PFK KinaseGlo: 13.9%; Tb PFK inh-2: -17.4%

How did O=C1NC(=O)N(CCNc2ncc(C(F)(F)F)cc2Cl)C(=O)C1/C=N/OCc1c(F)cccc1Cl (centres undefined) do in these assays?
MBNL1 CUG block: 17.1%; Tb PFK inh-1: 0.0%; RGS12 GoLoco inh: 9.7%; NPSR antagonist: -1.1%[46.1 µM]; IMPase Li inh: 15.2%[38.3 µM]

How did Cc1ccc(O)c(NC2=C(Cl)C(=O)N(Cc3ccccc3)C2=O)c1 do in these assays?
MBNL1 CUG block: 11.8%; Tb PFK inh-1: 23.9µM*; RGS12 GoLoco inh: 0.4%; NPSR antagonist: -34.9%; IMPase Li inh: 22.1%; Tb PFK KinaseGlo: 10.7µM*; Tb PFK inh-2: 19µM*

What do the screens show for `C[C@]12CCC3C(CC[C@H]4C[C@@H](O)CC[C@]34C)[C@@H]1CCC2=O` (some centres undefined)?
RGS12 GoLoco inh: 3.9%; IMPase Li inh: 8.1%

What do the screens show for `O=C(/C=C/c1ccc(Cl)cc1)N[C@@]12CCC(=O)[C@@H]3Oc4c(O)ccc5c4[C@@]31CCN(CC1CC1)C2C5`?
RGS12 GoLoco inh: 3.2%; IMPase Li inh: 4.0%

What do the screens show for `CC(=O)/C=C/c1ccccc1`?
Tb PFK inh-1: -4.4%; RGS12 GoLoco inh: 7.5%; IMPase Li inh: 4.3%

Results for CCCCn1c(O)c(C(C)=NCCc2ccccc2)c(=O)[nH]c1=O ?
MBNL1 CUG block: -5.8%; Tb PFK inh-1: -0.4%; RGS12 GoLoco inh: 8.8%; NPSR antagonist: 8.9%[46.1 µM]; IMPase Li inh: 16.8%[38.3 µM]

What do the screens show for `O=c1c(OC2OC(CO)C(O)C(O)C2O)c(-c2ccc(O)c(O)c2)oc2cc(O)cc(O)c12` (centres undefined)?
MBNL1 CUG block: inconclusive; Tb PFK inh-1: 12µM*; RGS12 GoLoco inh: 8.4%; NPSR antagonist: -4.4%; IMPase Li inh: 13.0%; Tb PFK KinaseGlo: 8.49µM*; Tb PFK inh-2: 4.26µM*

How did C=CC(=O)OCC(CC)CCCC (centres undefined) do in these assays?
RGS12 GoLoco inh: 15.7%; IMPase Li inh: -15.8%

How did CNC(=S)N1CCN(c2ccc(Cl)c(Cl)c2)CC1 do in these assays?
MBNL1 CUG block: 4.4%; Tb PFK inh-1: 26.9µM*; RGS12 GoLoco inh: -0.4%; NPSR antagonist: 9.0%; IMPase Li inh: 16.4%; Tb PFK KinaseGlo: 13.5µM*; Tb PFK inh-2: 26.9µM*

What do the screens show for `O=c1cc(-c2ccc(O)c(O)c2)oc2cc(O[C@@H]3O[C@H](CO)[C@@H](O)[C@H](O)[C@H]3O)cc(O)c12`?
Tb PFK inh-1: inconclusive; Tb PFK KinaseGlo: inconclusive; Tb PFK inh-2: inconclusive

What do the screens show for `Cc1c(Br)c([N+](=O)[O-])nn1CC(=O)Nc1ccc(C(N)=O)cc1`?
MBNL1 CUG block: inconclusive; Tb PFK inh-1: 19µM*; RGS12 GoLoco inh: -2.0%; NPSR antagonist: 16.0%; IMPase Li inh: 7.9%; Tb PFK KinaseGlo: 13.5µM*; Tb PFK inh-2: 26.9µM*

Results for S=C=Nc1cccc2ccccc12 ?
RGS12 GoLoco inh: -14.1%; IMPase Li inh: 7.6%

Results for CC(=O)Nc1ccc(SCC(=O)c2ccc(Br)s2)cc1 ?
MBNL1 CUG block: 36.2%; Tb PFK inh-1: 23.9µM*; Tb PFK KinaseGlo: inconclusive; Tb PFK inh-2: -24.3%

Results for Oc1ccc2c3c1O[C@H]1c4c(c5ccccc5n4Cc4ccccc4)C[C@@]4(O)C(C2)N(CC2CC2)CC[C@]314 ?
RGS12 GoLoco inh: 7.5%; IMPase Li inh: 38.5%

How did CCc1ccccc1NC(=O)CNC1CCCCC1 do in these assays?
MBNL1 CUG block: -7.2%; Tb PFK inh-1: 0.7%; RGS12 GoLoco inh: 2.9%; NPSR antagonist: -3.1%; IMPase Li inh: -0.9%

What do the screens show for `COC(=O)c1ccc(-c2noc(CN(C)CCC3CCCCO3)n2)cc1` (centres undefined)?
MBNL1 CUG block: 0.2%; Tb PFK inh-1: inconclusive; RGS12 GoLoco inh: 4.7%; NPSR antagonist: inconclusive; IMPase Li inh: 27.6%; Tb PFK KinaseGlo: 3.5%; Tb PFK inh-2: inconclusive

What do the screens show for `Cc1cc(C(=O)NNC(=O)Cc2ccc(Cl)c(Cl)c2)c(C)o1`?
Tb PFK inh-1: 26.9µM*; Tb PFK KinaseGlo: 12µM*; Tb PFK inh-2: 30.1µM*

Results for Oc1ccc(/C=N/Nc2nccnc2Cl)cc1 ?
MBNL1 CUG block: inconclusive; Tb PFK inh-1: inconclusive; RGS12 GoLoco inh: 6.9%; NPSR antagonist: -17.1%[46.1 µM]; IMPase Li inh: 37.1%[38.3 µM]; Tb PFK KinaseGlo: -31.0%; Tb PFK inh-2: 19µM*

Results for CC1OC(C[N+](C)(C)C)CC1O (centres undefined) ?
Tb PFK inh-1: -8.1%

Results for COc1ccccc1/C=C/C(=O)NCC(=O)N/N=C/c1ccccc1[N+](=O)[O-] ?
MBNL1 CUG block: inconclusive; Tb PFK inh-1: inconclusive; RGS12 GoLoco inh: -0.9%; NPSR antagonist: 17.5%; IMPase Li inh: -4.8%; Tb PFK KinaseGlo: -32.2%; Tb PFK inh-2: inconclusive

How did Cc1ccc(-n2c(O)c(C=Nc3ccc(S(N)(=O)=O)cc3)c(=O)[nH]c2=O)cc1 do in these assays?
MBNL1 CUG block: -1.1%; Tb PFK inh-1: 0.3%; RGS12 GoLoco inh: 9.2%; NPSR antagonist: 14.0%; IMPase Li inh: 1.9%

What do the screens show for `C/C=C1\C[N@@+]2(C)CC[C@@]34C(=C(C=O)[C@H]1C[C@H]32)Nc1ccccc14`?
RGS12 GoLoco inh: -37.6%[21.6 µM]; IMPase Li inh: -0.3%

What do the screens show for `NS(=O)(=O)c1ccc(NC(=O)Nc2ccc(C(F)(F)F)cc2)cc1`?
Tb PFK inh-1: inconclusive; RGS12 GoLoco inh: 6.6%; NPSR antagonist: 22.1%; Tb PFK KinaseGlo: 6.01µM*; Tb PFK inh-2: 13.5µM*

What do the screens show for `CC(=O)c1cc(Cc2csc(C(C)=O)c2)cs1`?
MBNL1 CUG block: -1.1%; Tb PFK inh-1: 26.9µM*; RGS12 GoLoco inh: -2.4%; NPSR antagonist: inconclusive; IMPase Li inh: -11.5%[38.3 µM]; Tb PFK KinaseGlo: 13.5µM*; Tb PFK inh-2: 30.1µM*

Results for O=C1C=C(NCc2ccc(Cl)c(Cl)c2)CC1 ?
MBNL1 CUG block: -4.5%; Tb PFK inh-1: 4.78µM*; RGS12 GoLoco inh: 12.7%; NPSR antagonist: 8.9%[46.1 µM]; IMPase Li inh: -8.5%[38.3 µM]; Tb PFK KinaseGlo: 4.78µM*; Tb PFK inh-2: 6.01µM*

How did O=C(NCc1cccc(Cl)c1)c1ccc2c(c1)OCO2 do in these assays?
MBNL1 CUG block: -9.5%; Tb PFK inh-1: inconclusive; RGS12 GoLoco inh: 5.7%; NPSR antagonist: -4.6%[46.1 µM]; IMPase Li inh: 2.2%; Tb PFK KinaseGlo: 23.9µM*; Tb PFK inh-2: 30.1µM*
